Assay results: PubChem BioAssay (Tox21)
Results filed as inconclusive are left out. Entries that show only a call come without a potency. Calls of active or inactive are those of the source. Calls follow the shape of the dose curve; as a rule, active = well fitted cell-killing curve with a large enough effect in the repeat runs; inconclusive = weak or mixed curves, or effect the other way; inactive = flat fitted curve, though single readings scatter.

assay: qHTS RealTime-Glo MT Cell Viability Assay in HepG2 cells - 0 hour (AID 1224889); settings: RealTime-Glo luminescence; series mostly up to 76.8 µM; also: nearly all actives have a fitted effect of over 50% in size
Text: U.S. Tox21 Program National Center for Advancing Translational Sciences [NCATS] NIH Chemical Genomics Center [NCGC] U.S. Environmental Protection Agency [EPA] National Institutes of Environmental Health Sciences [NIEHS] National Toxicology Program [NTP] U.S. Food and Drug Administration [FDA] Tox21 Assay Overview: Measure of cell viability is critical in the cell-base assay. Analysis of cell viability is necessary for the characterization of cell responses to cytotoxic drugs and environmental stress. A RealTime-Glo MT Cell Viability Assay to monitor cell viability in real time of continues cell culture during 40 hours of compound treatment was used to screen Tox21 10K library compounds in HepG2 cells. The RealTime-Glo MT Cell Viability Assay is a nonlytic, homogeneous, bioluminescent method to measure cell viability in real time using a simple, plate-based method. The assay involves adding NanoLuc luciferase and a cell-permeant prosubstrate to cells in culture. Viable cells reduce the proprietary prosubstrate to generate a substrate for NanoLuc luciferase. This substrate diffuses from cells into the surrounding culture medium, where it is rapidly used by the NanoLuc Enzyme to produce a luminescent signal. The signal correlates with the number of viable cells, making the assay well suited for cytotoxicity studies.
Tox21 Assay Protocol Summary: The mixture of HepG2 cell suspension and reagents were dispensed at 600cells/6 ul/well in 1536-well tissue culture treated black solid bottom plates using a Multidrop dispenser. After the assay plates were incubated at a 37 C/5% CO2 incubator for 5 hours, 23 nL of compounds dissolved in DMSO, positive and negative controls was transferred to the assay plate by a pintool work station. The plates were incubated at 37 C for 40 hours. The luminescence intensity were measured at 0h, 8h, 16h, 24h, 32h and 40h time points using ViewLux plate reader during compound treatment.
Potency is read from the fitted curve at half-maximal effect.

Row | SMILES | Potency
1 | CC(=O)c1ccc(-c2ccccc2)cc1 | inactive
2 | CCCCCCCCCCCCCCCC[N+](C)(C)C | inactive
3 | O=c1[nH]c2ccccc2n1CCCN1CCC(n2c(=O)[nH]c3cc(Cl)ccc32)CC1 | inactive
4 | SCc1ccco1 | inactive
5 | O=C1NCN(c2ccccc2)C12CCN(CC1COc3ccccc3O1)CC2 (stereo not given) | inactive
6 | CC(C)CC(C)Nc1ccc(Nc2ccccc2)cc1 (stereo not given) | 24.1 µM (active)
7 | O=[N+]([O-])c1cc(C(F)(F)F)c(Cl)c([N+](=O)[O-])c1Cl | inactive
8 | CCC(C)(C)C(=O)OC1=C(c2ccc(Cl)cc2Cl)C(=O)OC12CCCCC2 | 34.7 µM (active)
9 | CC1CCC(C(C)C)C(OC(=O)c2ccccc2N)C1 (stereo not given) | inactive
10 | Cc1ccc(OP(=O)(Oc2ccccc2)Oc2ccccc2)cc1 | inactive
11 | CCCCCCCCCCCCCN1CC(C)OC(C)C1 (stereo not given) | inactive
12 | CN(CCCC(O)c1cccnc1)N=O (stereo not given) | inactive
13 | Fc1ccc(Oc2ccnc3cc(Cl)cc(Cl)c23)cc1 | inactive
14 | O=C(CBr)c1ccc(O)cc1 | inactive
15 | CC(C)N1C(=O)N(c2ccccc2)CSC1=NC(C)(C)C | inactive
16 | [CH3][Hg][Cl] | inactive
17 | O=[N+]([O-])O.O=[N+]([O-])O.[Cd] | inactive
18 | Nc1ccccc1C(=O)OC/C=C/c1ccccc1 | inactive
19 | CCOCCOC(C)=O | inactive
20 | CC(C)Oc1cccc(NC(=O)c2ccccc2C(F)(F)F)c1 | inactive

Row | SMILES | Potency
21 | O=c1c(C2CC(c3ccc(-c4ccc(Br)cc4)cc3)Cc3ccccc32)c(O)sc2ccccc12 (stereo not given) | 6.74 µM (active)
22 | CC(=[OH+])/C=C(/C)[O-].CC(=[OH+])/C=C(\C)[O-].CC(=[OH+])/C=C(\C)[O-].[Al] | inactive
23 | N#CCCC(Br)(C#N)CBr (stereo not given) | inactive
24 | CC(C)CCCCCCCOP(=O)(Oc1ccccc1)Oc1ccccc1 | inactive
25 | CC(=[OH+])/C=C(/C)[O-].CC(=[OH+])/C=C(\C)[O-].CC(=[OH+])/C=C(\C)[O-].[Fe] | inactive
26 | COc1ccc(N)cc1N | inactive
27 | FC(F)(F)c1cccc(C2=CCN(CCc3ccc4ccccc4c3)CC2)c1 | inactive
28 | CC(=O)c1cc(C(C)(C)C)cc2c1CCC2(C)C | inactive
29 | O=C(Nc1ccc2[nH]ccc2c1)c1cc2cc(F)ccc2n1Cc1cccc(F)c1 | inactive
30 | CN(CCCC(=O)c1cccnc1)N=O | inactive
31 | S=C(SSC(=S)N1CCCCC1)N1CCCCC1 | inactive
32 | COc1ccc([N+](=O)[O-])cc1O | inactive
33 | ClCCN1CCOCC1 | inactive
34 | C=CCC1=C(C)C(OC(=O)C2C(C=C(C)C)C2(C)C)CC1=O (stereo not given) | inactive
35 | CCCN(CCC)CCc1c[nH]c2ccccc12 | inactive
36 | CCc1ccccc1C | inactive
37 | CC(C)CC(C)N (stereo not given) | inactive
38 | BrC(Br)C(Br)(Br)Br | inactive
39 | Clc1ccc(COC(Cn2ccnc2)c2ccc(Cl)cc2Cl)cc1 (stereo not given) | inactive
40 | CCN | inactive
